Compound activity: PubChem, National Center for Advancing Translational Sciences (NCATS)
This excerpt belongs to a sample that is enriched for hits.
KDM5B inh: KDM5B demethylase inhibition. Q9UGL1. KDM5B demethylase, FDH-coupled NADH fluorescence (FDH is formaldehyde dehydrogenase). Potency, µM (top dose mostly 57.7 µM), hits mostly inhibitors. actives 2.6% (n = 220,000). AID 1347165; active = well fitted inhibition curve with a large enough effect; also: nearly all actives have a fitted effect of over 70% in size
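KDM5BΔAP (200 nM final) in 50 mM HEPES pH 7.5, 0.01% Tween-20 was preincubated 10 min at RT with compound over a concentration range. Substrate mix (H3K4me3 12.5 µM, α-KG 25 µM, Fe²⁺, ascorbate, NAD⁺, FDH) was added, and NADH fluorescence change over 30 min gave dose-response curves.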
Of the large screens only hits and unclear results are named; the others gave an inactive call; ! = repeats disagree.

COc1cccc(Oc2c(C(F)(F)F)oc3cc(OC(C)=O)ccc3c2=O)c1	none
Cn1cc(C2c3ccccc3C(=O)N2CC(=O)NCC(N)=O)c2ccccc21 (stereo not given)	none
Cc1ccn2cc(CNC(=O)c3cccc(C(F)(F)F)c3)nc2c1	none
COC(=O)CNC(=O)c1nc(-c2c(C)cccc2C)c2ccccn12	KDM5B inh 28.2µM
COC(=O)c1cnn(-c2ccc(C(=O)Nc3ccc(Br)cc3F)cc2)c1N	none
COCCNC(=O)[C@@H]1Cc2cn(Cc3ccncc3)c3cccc(c23)[C@H](CC(C)C)N1	none
COc1ccc(C)cc1CCNC(=O)CCc1c(C)nn(C)c1C	none
COc1ccccc1C1=NN(C(=O)c2cccc(F)c2)C(c2ccc3nccnc3c2)C1 (stereo not given)	none
O=C(Cn1c2c(c(=O)n1Cc1ccccc1)CCN(Cc1ccccc1)C2)NCc1cnccn1	none
Cn1cccc1C(=O)N1CCC(Cc2nc(C3CC3)n[nH]2)C1 (stereo not given)	none
O=C1NCc2ccccc2CC12CCN(Cc1ccc(Cl)s1)CC2	none
COC(=O)/C(=C\c1ccc(OC(F)(F)F)cc1)NC(=O)c1ccccc1	none
COCC(=O)N1CCCn2cc(-c3cccc(C#N)c3)nc21	KDM5B inh 25.1µM
CC(=O)Nc1cc(-c2ccc(=O)n(CC(=O)Nc3c(C)cc(C)cc3C)n2)ccc1C	none
CNc1nc(-c2ccc(NC(=O)C(C)C)cc2)cs1	none
CCCN1CCN(c2ncnc3sc(C(=O)Nc4ccc(OC(F)(F)F)cc4)c(C)c23)CC1	none
CN=C1S/C(=C/c2ccc(C)s2)C(=O)N1C	none
COC(=O)c1ccc(COC(=O)Cc2coc3cc(C)ccc23)cc1	none
O=C(NCCSc1ccccc1)c1cc(Cl)c2c(c1)OCCCO2	none
O=C(OCn1nnc2ccccc2c1=O)c1ccc(S(=O)(=O)N2CCCc3ccccc32)cc1	none
Cc1ccc(-c2nc3cnccn3c2NCCC(=O)O)cc1	KDM5B inh 28.2µM
Cc1ccc(C(=O)Nc2cccc(-c3nc4ccccc4o3)c2)cc1[N+](=O)[O-]	none
CC(=O)c1c(C)[nH]c(C(=O)C(C)OC(=O)c2ccc(F)cc2F)c1C (stereo not given)	none
O=C(COc1ccccc1)NC12CC3CC(CC(C3)C1)C2	none
O=C(Nc1ccccc1Br)N1CCN(S(=O)(=O)c2ccccc2)CC1	none
O=C(NCCn1nc(-c2ccc(F)cc2)ccc1=O)c1cccc(C(F)(F)F)c1	none
O=C(COC(=O)c1ccccc1Br)c1ccc([N+](=O)[O-])cc1	none
CC(=O)Nc1ccc(NC(=O)CCNc2c(-c3ccc(F)cc3)nc3cnccn23)cc1	KDM5B inh 28µM
O=C(OCc1cc(=O)oc2cc(O)ccc12)c1ccc(N2CCOCC2)nc1	none
O=C(CCc1cccnc1)N1CCC(c2[nH]ncc2-c2cccc(F)c2)CC1	none
O=C(Nc1ccc(Cl)cc1)c1cc2n(n1)CC(c1ccc(Cl)cc1)OC2 (stereo not given)	KDM5B inh 32µM
COc1ccc([C@H]2C[C@@H](O)[C@@H](O)[C@@H]2NCc2cnn(C)c2)cc1	none
CC(C)(C)c1ccc(C(=O)Nc2nc3c(s2)C[C@@H]2[C@](C)(CO)[C@H](O)CC[C@@]2(C)[C@@H]3CC(=O)N2CCOCC2)cc1	KDM5B inh 28µM
COc1cccc(Cl)c1-c1nccc2c(=O)cc(N(C)C)oc12	none
CCCOc1ccccc1C(=O)Nc1ccc(OCCC)c2ncccc12	none
Cc1ccccc1CC(=O)N[C@@H]1CN(c2ccncn2)C[C@H]1CO	none
Cc1noc(C)c1-c1cc2cc(CN(C)C)oc2c(NCc2cccc(F)c2)n1	none
O=C(COc1ccc(Cl)cc1)Nc1cccc(-c2nnc3n2CCCC3)c1	none
CCN(C(=O)COC(=O)c1ccc2ccccc2n1)c1ccccc1	none
Cc1cccc(C)c1-c1nc(C(=O)NC2CC2)n2ccccc12	KDM5B inh 100µM
COCCNC(=O)c1ccc(CSc2nc3ccncc3n2Cc2ccccc2)cc1	none
Cc1cccc(C(=O)NC2CCCCCC2)n1	none
O=C1Cc2c(-c3cccc(CO)c3)n[nH]c2CN1c1ccccc1	none
O=[N+]([O-])c1cccc2nc(/C=C/c3ccccc3C(F)(F)F)ccc12	none
CN(Cc1ccccc1)C(=O)CCNc1c(-c2cccc(F)c2)nc2cnccn12	KDM5B inh 25µM
Cc1ccc(-c2ccc3nnc(CNC(=O)c4ccco4)n3n2)cc1C	KDM5B inh 22µM
C=CCn1c(C)cc(C(=O)CN2C(=O)NC(Cc3c[nH]c4ccccc34)C2=O)c1C (stereo not given)	none
Cc1ccc(-n2c(C3CCN(C(=O)c4n[nH]c5c4CCCC5)CC3)n[nH]c2=O)cc1	none
COc1ccc(-c2nn(-c3ccccc3C)cc2CN(C)Cc2cn(C)nc2C)cc1F	none
Cc1ccc(O)c(C(=O)N(C)Cc2c(F)cccc2Cl)c1	none
COCC(=O)Nc1cccc(NC(=O)CC2CCCC2)c1	none
O=C(c1nc(-c2cccc(C(F)(F)F)c2)c2ccccn12)N1CCN(c2ncccn2)CC1	KDM5B inh 25.1µM
COc1ccc(CCC(=O)N[C@H]2[C@@H]3CCO[C@@H]3[C@@H]2C2CCCC2)cc1OC	none
Cc1cccc(NC(=O)Cn2ccn3nc4c(c3c2=O)CCCC4)c1C	KDM5B inh 28µM
COc1ccc(-c2ccnc(N[C@H]3CO[C@H]4[C@@H]3OC[C@@H]4NC(=O)Nc3cccc(C#N)c3)n2)cc1	KDM5B inh 25µM
CCOC(=O)c1cccc(NC(=O)NCc2cccn2Cc2cccc(F)c2)c1	none
CCOC(=O)c1cnc2nc(-c3ccccc3)nn2c1C	none
Cc1c(-c2ccccc2)oc2c(C(=O)OCC(=O)NC(=O)NC3CCCC3)cccc2c1=O	none
Cc1ccc(NS(=O)(=O)c2cc(NC(=O)Cc3n[nH]c(=O)c4ccccc34)ccc2C)c(C)c1	none
COc1ccc2cc(C(=O)Nc3ccc(N(C)C)c(C)c3)c(C)nc2c1	none
COc1ccc(-c2coc3cc(OCC#N)ccc3c2=O)cc1OC	none
Cc1noc2ncnc(Nc3ccc(F)cc3)c12	none
COC(=O)c1cn([C@H]2CO[C@H]3[C@@H]2OC[C@@H]3NC(=O)COc2ccccc2)nn1	none
Cc1noc2c(-c3cccnc3NCCN3CCOCC3)cc(-c3ccccc3)nc12	KDM5B inh 35µM
c1ccc(Nc2cc3c(cn2)CN(Cc2ccn[nH]2)CCN3)cc1	none
CC(OC(=O)c1ccc2c(c1)NC(=O)CS2)C(=O)NCc1ccccc1 (stereo not given)	none
O/N=C/c1ccccc1Cl	none
COc1cc(S(=O)(=O)N2CCC(C(N)=O)CC2)c(OC)cc1Cl	none
COCCC1CN(Cc2nc(-c3cccc(C(F)(F)F)c3)oc2C)CCO1 (stereo not given)	none
Cc1ccc(NC(=O)c2cc3c(cc2C)OCCCO3)cc1C	none
COc1ncc(-c2cc(C(=O)NCc3cccnc3)c3c(c2)N(C)CCO3)cn1	none
CNC(=O)CCn1ncc2cc(OCc3ccccc3-c3cc(F)cc(OC)c3)ccc21	none
CCN1CCN(C(=O)CN(c2cccc(C)c2)S(C)(=O)=O)CC1	none
COc1ccc(-c2cc(-c3ccc(OC)cc3)on2)cc1	none
C#CCNC(=O)c1nc(-c2cccc(C(F)(F)F)c2)c2ccccn12	none
CN(C)C(=O)c1ccc(Cl)nc1	none
O=c1cc(-c2cccnc2)oc2c(-c3ccccc3Oc3ccccc3)nccc12	none
Cc1ccc(-n2ncc3c2NC(=O)CC32C(=O)Nc3ccccc32)c(C)c1 (stereo not given)	none
COc1cn(CC(=O)Nc2ccc(C(F)(F)F)cc2)c(CN2CCN(C(C)=O)CC2)cc1=O	none
CCOC(=O)CN1CCCC1c1ccsc1 (stereo not given)	none
CC(=O)c1c(C)[nH]c(C(=O)C(C)OC(=O)c2ccc(C)c(O)c2)c1C (stereo not given)	none
Cc1ccc(-c2noc(CN(C)C(=O)COc3ccc(Cl)cc3Cl)n2)cc1	none
COc1ccccc1-c1cnc(Nc2cccc(N[S+](C)(=O)[O-])c2)c2c1CCO2	KDM5B inh 25µM
COc1cncc(Nc2cnc3ccc(-c4ccc(OC)c(OC)c4)nn23)c1	none
COc1ccccc1-c1n[nH]c2c1CC(=O)N(CC1CC1)C2	none
CC(=O)c1ccccc1S(=O)(=O)NCC(=O)O	none
COc1ccccc1NS(=O)(=O)c1cccc(C(=O)N2CCc3sccc3C2)c1	none
O=[N+]([O-])c1cccc(-c2noc([C@@H]3Cc4nc[nH]c4CN3)n2)c1	none
Cc1cc(Nc2ccccc2)nc(N2CCN(C(=O)Nc3cccc(Cl)c3)CC2)n1	none
Cc1cnc(NC(=O)CCc2ncc(-c3ccc(F)cc3)o2)s1	none
CC(C)NC(=O)c1nc(-c2cccc(C(F)(F)F)c2)c2cnccn12	KDM5B inh 32µM
COc1ccc(C(=O)N2CC(Oc3ccc(-c4nc(-c5ccccc5)no4)cc3)C2)cc1	none
